This excerpt belongs to a sample that is enriched for hits.
KDM5B inhibitor: inhibitors of human KDM5B histone demethylase. Q9UGL1. KDM5B demethylase, FDH-coupled NADH fluorescence (FDH is formaldehyde dehydrogenase). Potency, µM (highest dose often 57.7 µM), most hits filed as inhibitors. hit rate 2.6% among 220,000; active = well fitted inhibition curve with a large enough effect; note: 0% is about no effect; nearly all actives have a fitted effect of over 70% in size
Target sequence (Q9UGL1 whole entry, looked up): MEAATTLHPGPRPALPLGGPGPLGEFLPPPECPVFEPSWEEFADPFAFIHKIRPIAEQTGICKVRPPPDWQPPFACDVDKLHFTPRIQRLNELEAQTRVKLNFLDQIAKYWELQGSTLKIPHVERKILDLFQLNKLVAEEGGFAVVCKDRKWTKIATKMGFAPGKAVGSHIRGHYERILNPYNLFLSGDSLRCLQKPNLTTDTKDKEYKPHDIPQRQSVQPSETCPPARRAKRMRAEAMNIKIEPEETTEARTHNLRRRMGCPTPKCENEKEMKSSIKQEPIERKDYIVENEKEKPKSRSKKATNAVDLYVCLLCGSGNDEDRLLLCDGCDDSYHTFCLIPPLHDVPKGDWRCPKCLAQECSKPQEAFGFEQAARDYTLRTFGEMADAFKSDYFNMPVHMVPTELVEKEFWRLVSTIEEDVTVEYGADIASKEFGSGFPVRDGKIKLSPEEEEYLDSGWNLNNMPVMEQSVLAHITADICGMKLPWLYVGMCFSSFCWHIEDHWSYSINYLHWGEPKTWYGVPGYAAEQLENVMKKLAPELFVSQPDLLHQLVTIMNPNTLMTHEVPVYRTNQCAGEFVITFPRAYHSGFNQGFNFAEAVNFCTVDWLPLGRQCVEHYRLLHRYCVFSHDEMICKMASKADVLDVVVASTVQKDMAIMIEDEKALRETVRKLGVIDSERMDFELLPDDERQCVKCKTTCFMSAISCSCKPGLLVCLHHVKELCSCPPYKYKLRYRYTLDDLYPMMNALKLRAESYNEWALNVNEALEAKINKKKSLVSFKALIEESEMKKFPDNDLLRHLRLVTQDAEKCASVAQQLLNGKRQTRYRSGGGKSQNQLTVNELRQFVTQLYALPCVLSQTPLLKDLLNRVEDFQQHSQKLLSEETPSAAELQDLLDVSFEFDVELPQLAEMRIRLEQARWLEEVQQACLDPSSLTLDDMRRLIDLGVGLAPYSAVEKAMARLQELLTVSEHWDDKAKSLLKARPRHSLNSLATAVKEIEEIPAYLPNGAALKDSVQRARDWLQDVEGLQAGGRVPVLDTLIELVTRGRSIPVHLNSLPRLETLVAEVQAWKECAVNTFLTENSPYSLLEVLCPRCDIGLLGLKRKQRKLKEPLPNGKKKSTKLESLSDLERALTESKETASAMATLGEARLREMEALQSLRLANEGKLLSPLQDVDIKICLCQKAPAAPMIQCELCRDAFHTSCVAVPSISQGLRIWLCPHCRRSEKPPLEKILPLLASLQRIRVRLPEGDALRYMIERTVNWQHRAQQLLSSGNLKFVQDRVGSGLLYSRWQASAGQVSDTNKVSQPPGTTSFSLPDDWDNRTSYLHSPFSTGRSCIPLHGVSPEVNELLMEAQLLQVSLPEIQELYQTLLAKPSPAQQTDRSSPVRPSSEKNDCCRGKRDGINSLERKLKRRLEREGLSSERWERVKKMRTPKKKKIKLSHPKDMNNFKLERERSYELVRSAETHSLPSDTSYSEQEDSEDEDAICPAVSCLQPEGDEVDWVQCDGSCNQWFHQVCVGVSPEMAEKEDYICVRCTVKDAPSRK
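Here, H3K4me3 peptide (12.5 µM in substrate mix) is demethylated by KDM5BΔAP, 200 nM final, after 10 min compound exposure. Formaldehyde product is coupled through FDH (0.25 U/mL in mix) to NADH fluorescence; 30-min ΔRFU feeds dose-response curves.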
Active calls of the source: *; i = inactive. Potency is the fitted concentration of half-maximal effect.

SMILES | KDM5B inhibitor
CCn1cnnc1-c1cccc(NC(=O)Cc2ccc3c(c2)CCC3)c1 | i
CC(C)Cc1nc2nccc(-c3ccc4c(c3)OCCCO4)n2n1 | 28µM*
CN(C)C(=O)c1cc(=O)c2cc(Cl)ccc2o1 | i
Cc1ccc(CN2C[C@@H](CO)[C@H](NC(=O)c3cccnc3)C2)cc1 | i
c1ccc(Cn2c(CN3CCOCC3)nc3ccccc32)cc1 | i
COc1cccc(C(=O)N2CCC(N3C[C@H](O)C[C@H]3C(=O)Nc3ccccc3OC)CC2)c1 | i
Cc1cccc(OCCN2CCC(CO)CC2)c1 | i
Cc1nn2c(c1-c1cccnc1N1CCOCC1)N(CCCc1ccccc1)CCC2 | i
O=C(NCc1ccncc1)c1ccc(Cn2ccn3nc4c(c3c2=O)CCCC4)cc1 | i
CN1CC(=O)N(C2CCNCC2)Cc2c1ncnc2N1CCC(O)CC1 | i
N#Cc1ccccc1COC(=O)c1ccc(N2CCOCC2)nc1 | i
Cc1c(-c2cccc(Cl)c2)nc2ccccc2c1C(=O)NC1CCCCC1 | i
Cc1ccc2[nH]c(C(=O)N3CCC(=O)N(CC4CC4)C(C(C)C)C3)c(C)c2c1 (stereo not drawn) | i
CCc1ccc2oc(=O)cc(CN3CCN(CC(=O)NC4CCCC4)CC3)c2c1 | i
CC(C(=O)N(C)CC(=O)Nc1ccccc1C(F)(F)F)N1CCCCC1 (stereo not drawn) | i
CN(C)c1ncc2c(n1)C(C)(C(=O)Nc1ccc(Cl)cc1)CCC2 (stereo not drawn) | 35µM*
Cc1oc(-c2ccccc2)nc1CN1CCNC(=O)C1 | i
CN(C)C[C@@H]1CN(c2ncccn2)C[C@H]1NC(=O)c1cnn(C)c1 | 28µM*
Fc1cccc(-c2cnc(Nc3cncnc3)c3c2CCO3)c1 | i
NC(=S)c1ccc(C(=O)NCc2ccccc2F)cc1 | i
O=C(Cc1ccccc1F)N1CCCN(c2cc(-c3ccc(Cl)cc3)[nH]n2)CC1 | 10µM*
COC(=O)c1cccc(S(=O)(=O)Nc2ccc(Cl)c3cccnc23)c1 | i
CCN(Cc1cc2ccc(C)cc2[nH]c1=O)C(=O)c1ccccc1C | i
COCCN1CC(CO)C2(CCN(C(=O)COc3ccccc3)CC2)C1 (stereo not drawn) | i
COCCOCc1nc(C2CCN(C(=O)Nc3ccc(OC)c(F)c3)CC2)no1 | i
SMILES | KDM5B inhibitor
COc1cccc(CN2CC[C@H](c3nc4ccccc4[nH]3)C2)c1 | i
COc1ccc(N2CC(C(=O)NCc3ccc(F)cc3)NC2=O)cc1 (stereo not drawn) | i
Cc1ccc(C2Cn3nnc(-c4noc(-c5ccccc5Cl)n4)c3CO2)cc1 (stereo not drawn) | i
S=c1[nH]c2cc(-c3ccccc3)ccc2s1 | i
Cc1cccc(NC(=S)N(CCC(C)C)C(C)c2cccs2)c1 (stereo not drawn) | i
CCc1nnc2sc(-c3ccc(CNC(=O)C(C)(C)Oc4ccc(Cl)cc4)cc3)nn12 | i
CCCc1nn2c(=O)cc(CSc3ccccc3NC(=O)c3ccco3)nc2s1 | i
FC(F)(F)c1ccc(-c2n[nH]c(=S)o2)nc1 | i
CN(C)C[C@@H]1CN(c2ccccn2)C[C@H]1NC(=O)Cc1ccsc1 | 28µM*
CCn1cc(C(=O)N2CCCC(C(=O)Nc3cccc(-c4cc5ccccc5[nH]4)c3)C2)cn1 (stereo not drawn) | 28µM*
N#Cc1ccc(CSc2ccccc2C(=O)Nc2ccc3c(c2)OCCCO3)cc1 | i
COc1ccccc1-c1cnc(Nc2ccc(Cl)cn2)c2c1CCO2 | 35µM*
N#Cc1ccccc1-c1ccc(-c2cn(Cc3nnc4ccccn34)nn2)o1 | 28µM*
CCc1ccccc1NC(=O)CNC(=O)c1cc(=O)c2cc(C)ccc2o1 | i
CCc1ccc(C2=NN(C(=O)Cc3ccc(OC)cc3)C(O)(C(F)(F)F)C2)cc1 (stereo not drawn) | i
Cn1nc(C(=O)N(Cc2ccccc2F)C2CC2)c2ccccc2c1=O | i
CCN1CCN(Cc2cc(C)cc(CN(C)Cc3ncc(C)[nH]3)c2C)CC1 | i
CCC1CCc2c(sc(NC(=O)C3CC3)c2C#N)C1 (stereo not drawn) | i
COc1cccc(C(=O)N2CCCC(n3cc(-c4nc(C(C)C)no4)nn3)C2)c1 (stereo not drawn) | i
Cc1cc2nc(-c3cccc(NC(=O)c4cccnc4)c3)oc2cc1C | i
Cc1cccc(CN2CCCC3(CCN(c4nc5ccccc5o4)C3)C2=O)c1 (stereo not drawn) | i
O=Cc1ccccc1-c1ccccc1C(=O)O | i
COc1ccc(CN(C(=O)COc2cccc(C)c2C)c2ccccn2)cc1OC | i
Cc1ccccc1-c1nc(-c2c(C)noc2C)cc2cc(CO)oc12 | i
COc1ccccc1NC(=O)Nc1cccc(-c2ccc(N3CCCCC3)nn2)c1 | i
SMILES | KDM5B inhibitor
Cn1cnc2c1c(=O)n(CCCSc1nnnn1-c1cccc(F)c1)c(=O)n2C | i
CCOc1ccccc1CN1CC[C@H](c2n[nH]c(C)n2)[C@H](NC(=O)C2CC2)C1 | i
COC(=O)c1c(C)[nH]c(C(=O)C(C)Cl)c1C (stereo not drawn) | i
Cc1ccc(NC(=O)C2CCCC2)cc1Cl | i
Cc1cc(SCc2c(F)c(F)c(F)c(F)c2F)nc2ccccc12 | i
CC1(C)Cc2c(sc(NC(=O)C(=O)NCc3cccnc3)c2C#N)CO1 | i
CCCCCCCNC(=O)Cc1cccs1 | i
Cc1ccc(C(=O)OCCOc2ccc(C#N)cc2)cc1F | i
CC(NC(=O)C1(C#N)CCCCC1)c1ccccc1Cl (stereo not drawn) | i
O=C1Nc2ccc(-c3ccccc3F)cc2C(=O)N2CCN(C(=O)c3ccco3)C[C@@H]12 | 35µM*
COc1ccccc1-n1cc(-c2ccnc(N3CC(n4cccn4)C3)n2)cn1 | 32µM*
COCCN1CC(CO)C2(CCN(Cc3c[nH]c4ccccc34)CC2)C1 (stereo not drawn) | i
CC(=O)N1CCN(c2ccnc(-c3nnc(C)n3-c3ccccc3)c2)CC1 | 35µM*
N#Cc1ccc(N2CCC(C(=O)OCc3cccc4cccnc34)CC2)nc1 | i
O=C(CC1CCCCC1)N1CCC(n2cc(-c3nc(-c4ccccc4)no3)nn2)CC1 | i
O[C@@H]1C[C@@H](c2nnc3n2CCN(Cc2ccc(F)c(F)c2)C3)N(Cc2ccccc2)C1 | i
Cc1cccc(NC(=O)Cn2nc(-c3cccc([N+](=O)[O-])c3)c3ccccc3c2=O)c1 | i
CC1=C[C@@H](CNC(=O)C2CCCCC2)[C@H](C(C)C)C[C@H]1CC(=O)N1CCN(c2ccccn2)CC1 | 35µM*
CC(C)CCN1CCn2c(nn(-c3ccc(Cl)cc3)c2=O)C1 | i
CN1Cc2ncnc(N3CCOCC3)c2CN(c2cccnc2)C1=O | i
CC1(C(=O)NC2CCOCC2)CCCc2cnc(NCc3ccccc3)nc21 (stereo not drawn) | 40µM*
Cc1ccc(CN2CCCCCCNC(=O)[C@@H]3C[C@@H](C(=O)N4CCN(c5ccccn5)CC4)C[C@@H]32)o1 | 20µM*
Cc1cc(-c2cc3c(cn2)CN(Cc2ccccc2O)CCN3)ccn1 | i
Cn1cnnc1CC1CCN(C(=O)CN2CC(c3ccccc3)CC2=O)CC1 (stereo not drawn) | i
c1cc(CNCCCN2CCCCC2)ccn1 | i
O=C(CCN1CCN(c2cnccn2)CC1)Nc1cccc(Cl)c1 | i
COc1ccccc1-c1cc2c(ccn2C)c(C(=O)NCCc2cnc[nH]2)n1 | 40µM*
CN(C)C[C@@H]1CN(C)C[C@H]1NC(=O)c1cc(F)ccc1Cl | i
